Results filed as inconclusive are left out. Active and inactive are the calls of the source. Calls follow the shape of the full dose curve.
Assay: Primary qHTS for inhibitors of SARS-S pseudo-typed particle cell entry (AID 1479145); also: nearly all actives have a fitted effect of over 45% in size
Details: SARS-S pseudotyped particle cell entry, luciferase reporter; series mostly up to 57.1 µM; activity change, negative = inhibition: at the top concentration
% is scaled to controls: 0 for no effect and ±100 for the full control effect.

Row | Compound | activity change, negative = inhibition | outcome
1 | O=C(O)[C@@H](O)[C@H](O)[C@H](O)[C@@H](O)C(=O)O | 1.83% (inactive) | –
2 | COc1ccccc1OCC(O)CO (centres undefined) | – | inactive
3 | Oc1ccc(OCc2ccccc2)cc1 | -3.04% (inactive) | –
4 | CC(=O)OCC[N+](C)(C)C | -6.05% (inactive) | –
5 | CCCCC(=O)OCC(=O)[C@H]1[C@H](C)C[C@H]2[C@@H]3C[C@H](F)C4=CC(=O)C=C[C@]4(C)[C@@]3(F)[C@@H](O)C[C@@]21C | – | inactive
6 | COc1c2occc2cc2ccc(=O)oc12 | – | inactive
7 | COc1ccc(NS(=O)(=O)c2ccc(N)cc2)nn1 | -31.2% (inactive) | –
8 | O=c1[nH]cnc2[nH]ncc12 | – | inactive [at 114 µM]
9 | C=CCc1ccc(O)c(OC)c1 | – | inactive
10 | Cc1ccc(C(=O)c2ccc(CC(=O)O)n2C)cc1 | 4.64% (inactive) | –
11 | COc1ccc(C2CNC(=O)C2)cc1OC1CCCC1 (centres undefined) | – | inactive
12 | CN(CC1(C)CCCO1)S(=O)(=O)c1ccc(Cl)c(S(N)(=O)=O)c1 (centres undefined) | -16% (inactive) | –
13 | NS(=O)(=O)c1cc2c(cc1Cl)NC(CC1CCCC1)NS2(=O)=O (centres undefined) | – | inactive
14 | CN[C@@H]1[C@@H](O)[C@@H](O[C@@H]2[C@H](O)[C@H](O[C@H]3OC(CN)=CC[C@H]3N)[C@@H](N)C[C@H]2N)OCC1(C)O (some centres undefined) | -10.2% (inactive) | –
15 | NC(N)=NCCN1CCCCCCC1 | – | inactive [at 0.573 µM]
16 | COc1ccc2[nH]cc(CCNC(C)=O)c2c1 | – | inactive
17 | NCCNCCNCCNCCN | – | inactive [at 11.4 µM]
18 | C[C@]12CCC(=O)C=C1CC[C@H]1[C@@H]3CC[C@](O)(C(=O)CO)[C@@]3(C)C[C@H](O)[C@@]12F | – | inactive
19 | COc1ccc(C(=O)c2ccccc2)c(O)c1 | -31.8% (inactive) | –

Row | Compound | activity change, negative = inhibition | outcome
20 | O=C(O)c1cccnc1 | – | inactive
21 | COc1ccc(O)cc1 | – | inactive
22 | COc1ccnc(CS(=O)c2nc3ccc(OC(F)F)cc3[nH]2)c1OC (centres undefined) | -25.6% (inactive) | –
23 | COC(=O)C1=C(C)NC(C)=C(C(=O)OCCc2ccc(N3CCN(C(c4ccccc4)c4ccccc4)CC3)cc2)C1c1cccc([N+](=O)[O-])c1 (centres undefined) | -4.36% (inactive) | –
24 | Cc1ccc(C(=O)C(=O)O)cc1C | -5.35% (inactive) | –
25 | CC(=O)OCC(=O)[C@@]1(OC(C)=O)[C@@H](C)C[C@H]2[C@@H]3C[C@H](F)C4=CC(=O)C=C[C@]4(C)[C@@]3(F)[C@@H](O)C[C@@]21C | – | inactive
26 | CC(=O)NCCCS(=O)(=O)O | – | inactive
27 | CCCCCCCN(CC)CCCC(O)c1ccc(NS(C)(=O)=O)cc1 (centres undefined) | – | inactive
28 | O=C1O[C@H](CO)[C@@H](O)[C@H](O)[C@H]1O | -3.45% (inactive) | –
29 | CCCc1nn(C)c2c(=O)[nH]c(-c3cc(S(=O)(=O)N4CCN(C)CC4)ccc3OCC)nc12 | -14.6% (inactive) | –
30 | Cc1c(NC(=O)c2cccnc2)c(=O)n(-c2ccccc2)n1C | -10.6% (inactive) | –
31 | OC[C@H]1O[C@@H](Oc2ccc(O)cc2)[C@H](O)[C@@H](O)[C@@H]1O | -38.4% (inactive) | –
32 | CC(C)=CCC1C(=O)N(c2ccccc2)N(c2ccccc2)C1=O | – | inactive
33 | CC(=O)O[C@@H]1CC2C3CCc4cc(OC(=O)c5ccccc5)ccc4C3CCC2(C)[C@H]1OC(C)=O (some centres undefined) | -7.44% (inactive) | –
34 | CC(=O)Nc1c(I)c(NC(C)=O)c(I)c(C(=O)O)c1I | -11.7% (inactive) | –
35 | O=C(c1ccccc1)c1ccccc1 | -19.7% (inactive) | –
36 | C[C@@H]1O[C@@H](OC[C@H]2O[C@@H](Oc3c(-c4ccc(O)c(O)c4)oc4cc(O)cc(O)c4c3=O)[C@H](O)[C@@H](O)[C@@H]2O)[C@H](O)[C@H](O)[C@H]1O | – | inactive
37 | CCC[C@@H]1C[C@@H](C(=O)N[C@@H]([C@H]2O[C@H](SC)[C@H](O)[C@@H](O)[C@H]2O)[C@@H](C)O)N(C)C1 | – | inactive

Assay: Primary qHTS for Huh7 cytotoxicity: counterscreen for inhibitors of MERS-S pseudotyped particle cell entry (AID 1479147)
Details: cell viability read-out; series mostly up to 57.1 µM; activity change, negative = cytotoxicity: at the top concentration

Row | Compound | outcome | activity change, negative = cytotoxicity
38 | O=C(O)[C@@H](O)[C@H](O)[C@H](O)[C@@H](O)C(=O)O | inactive | –
39 | COc1ccccc1OCC(O)CO (centres undefined) | inactive | –
40 | Oc1ccc(OCc2ccccc2)cc1 | inactive | –
41 | CC(=O)OCC[N+](C)(C)C | inactive | –
42 | CCCCC(=O)OCC(=O)[C@H]1[C@H](C)C[C@H]2[C@@H]3C[C@H](F)C4=CC(=O)C=C[C@]4(C)[C@@]3(F)[C@@H](O)C[C@@]21C | inactive | –
43 | COc1c2occc2cc2ccc(=O)oc12 | inactive | –
44 | COc1ccc(NS(=O)(=O)c2ccc(N)cc2)nn1 | inactive | –
45 | O=c1[nH]cnc2[nH]ncc12 | inactive [at 114 µM] | –
46 | C=CCc1ccc(O)c(OC)c1 | inactive | –
47 | Cc1ccc(C(=O)c2ccc(CC(=O)O)n2C)cc1 | inactive | –
48 | COc1ccc(C2CNC(=O)C2)cc1OC1CCCC1 (centres undefined) | inactive | –
49 | CN(CC1(C)CCCO1)S(=O)(=O)c1ccc(Cl)c(S(N)(=O)=O)c1 (centres undefined) | – | 3.75% (inactive)
50 | NS(=O)(=O)c1cc2c(cc1Cl)NC(CC1CCCC1)NS2(=O)=O (centres undefined) | – | 1.19% (inactive)
51 | CN[C@@H]1[C@@H](O)[C@@H](O[C@@H]2[C@H](O)[C@H](O[C@H]3OC(CN)=CC[C@H]3N)[C@@H](N)C[C@H]2N)OCC1(C)O (some centres undefined) | inactive | –
52 | NC(N)=NCCN1CCCCCCC1 | inactive [at 0.573 µM] | –
53 | COc1ccc2[nH]cc(CCNC(C)=O)c2c1 | inactive | –
54 | NCCNCCNCCNCCN | inactive [at 11.4 µM] | –
55 | C[C@]12CCC(=O)C=C1CC[C@H]1[C@@H]3CC[C@](O)(C(=O)CO)[C@@]3(C)C[C@H](O)[C@@]12F | inactive | –
56 | COc1ccc(C(=O)c2ccccc2)c(O)c1 | inactive | –

Row | Compound | outcome | activity change, negative = cytotoxicity
57 | O=C(O)c1cccnc1 | inactive | –
58 | COc1ccc(O)cc1 | inactive | –
59 | COc1ccnc(CS(=O)c2nc3ccc(OC(F)F)cc3[nH]2)c1OC (centres undefined) | inactive | –
60 | COC(=O)C1=C(C)NC(C)=C(C(=O)OCCc2ccc(N3CCN(C(c4ccccc4)c4ccccc4)CC3)cc2)C1c1cccc([N+](=O)[O-])c1 (centres undefined) | inactive | –
61 | Cc1ccc(C(=O)C(=O)O)cc1C | inactive | –
62 | CC(=O)OCC(=O)[C@@]1(OC(C)=O)[C@@H](C)C[C@H]2[C@@H]3C[C@H](F)C4=CC(=O)C=C[C@]4(C)[C@@]3(F)[C@@H](O)C[C@@]21C | inactive | –
63 | CC(=O)NCCCS(=O)(=O)O | inactive | –
64 | CCCCCCCN(CC)CCCC(O)c1ccc(NS(C)(=O)=O)cc1 (centres undefined) | inactive | –
65 | O=C1O[C@H](CO)[C@@H](O)[C@H](O)[C@H]1O | inactive | –
66 | CCCc1nn(C)c2c(=O)[nH]c(-c3cc(S(=O)(=O)N4CCN(C)CC4)ccc3OCC)nc12 | inactive | –
67 | Cc1c(NC(=O)c2cccnc2)c(=O)n(-c2ccccc2)n1C | inactive | –
68 | OC[C@H]1O[C@@H](Oc2ccc(O)cc2)[C@H](O)[C@@H](O)[C@@H]1O | inactive | –
69 | CC(C)=CCC1C(=O)N(c2ccccc2)N(c2ccccc2)C1=O | inactive | –
70 | CC(=O)O[C@@H]1CC2C3CCc4cc(OC(=O)c5ccccc5)ccc4C3CCC2(C)[C@H]1OC(C)=O (some centres undefined) | inactive | –
71 | CC(=O)Nc1c(I)c(NC(C)=O)c(I)c(C(=O)O)c1I | inactive | –
72 | O=C(c1ccccc1)c1ccccc1 | – | 1.86% (inactive)
73 | C[C@@H]1O[C@@H](OC[C@H]2O[C@@H](Oc3c(-c4ccc(O)c(O)c4)oc4cc(O)cc(O)c4c3=O)[C@H](O)[C@@H](O)[C@@H]2O)[C@H](O)[C@H](O)[C@H]1O | inactive | –
74 | CCC[C@@H]1C[C@@H](C(=O)N[C@@H]([C@H]2O[C@H](SC)[C@H](O)[C@@H](O)[C@H]2O)[C@@H](C)O)N(C)C1 | – | 0.251% (inactive)
